{"source": "PubChem BioAssay AID1509", "about": "(The Scripps Research Institute Molecular Screening Center, 2009)", "note": "Hit rate of the full screen: of about 220,000 compounds, about 770 (0.35%) were called active. Only a selection was taken, and actives are over-represented in it overall. Values without a mark were called inactive. No stated cut-off is given here; in the data, active means activation above about 11%; inactive means the rest."}
{"target": "Sphingosine 1-phosphate receptor 4 (Homo sapiens) (UniProt O95977)", "sequence (O95977 whole entry, looked up)": "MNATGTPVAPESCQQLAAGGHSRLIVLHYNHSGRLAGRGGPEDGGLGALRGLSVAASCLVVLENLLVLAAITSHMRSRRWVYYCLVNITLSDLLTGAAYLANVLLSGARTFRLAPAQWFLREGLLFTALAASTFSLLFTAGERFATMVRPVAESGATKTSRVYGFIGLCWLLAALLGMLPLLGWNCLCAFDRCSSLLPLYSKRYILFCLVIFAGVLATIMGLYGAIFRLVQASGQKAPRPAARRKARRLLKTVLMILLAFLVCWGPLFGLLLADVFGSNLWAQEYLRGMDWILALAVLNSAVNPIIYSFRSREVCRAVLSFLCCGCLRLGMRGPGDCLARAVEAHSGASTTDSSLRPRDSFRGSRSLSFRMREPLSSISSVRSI", "assay": "S1P4 receptor agonists, primary screen, cell-based (AID 1509);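 further: 0% = DMSO vehicle and 100% = reference agonist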", "conditions": "S1P4-expressing cell line, agonist reporter assay; at 4.98 µM; hits give high values"}
{"smiles": "CC(C)N(CC#CCC1(O)c2ccccc2-c2ccccc21)C(C)C", "activation": "16.1% (active)"}
{"smiles": "O=c1[nH]c(CN2CC=C(c3ccccc3)CC2)nc2scc(-c3cccs3)c12", "activation": "0.84%"}
{"smiles": "O=c1[nH]c(=O)n(-c2ccc(F)cc2)c(O)c1C=NCCN1CCCCC1", "activation": "0.64%"}
{"smiles": "Cc1cccc(-n2c(O)c(C=NC34CN5CN(CN(C5)C3)C4)c(=O)[nH]c2=O)c1", "activation": "-0.41%"}
{"smiles": "NCC(O)c1ccc(O)cc1", "note": "(stereo not given)", "activation": "1.71%"}
